Bioassay records deposited in PubChem by several laboratories.
Sampled rows, rich in hits. Any-hit rate of the full collection: about 1.3%.
FID counter = fluorescent intercalator displacement, NS3 helicase counter-screen; AID 1845; 0.17% of 290,000 active; inhibition, % at 7.9 µM; DNA fluorescent intercalator displacement, fluorescence; in the data active = inhibition above about 37%;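 also: 0% = vehicle and 100% = reference compound; higher means more ethidium bromide displaced from hairpin DNA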
MIN6 prolif = induces beta-cell replication in MIN6 cells; proliferation, % at 10 µM; 0.29% of 330,000 active; AID 2380; MIN6 cells proliferation, ATPlite luminescence, 48 h; cells starved in 0.2% serum; 100% = growth in 10% serum;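 active = compounds whose signal lies at least 3.5 SD above the mean of all wells on their plate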;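 also: 0% = DMSO-treated cells in low-serum medium and 100% = 10% serum control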
RAD54 branch = inhibitors of human RAD54 branch migration. RAD54 Holliday junction branch migration, FAM/BHQ fluorescence. inhibition, % at 10.4 µM. Q92698. 0.14% of 360,000 active;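 active = mean normalized replicate activity at least 40 and at least half of replicates scoring 40 or more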;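 also: 0% = median of neutral control wells and 100% = median of positive control wells; inhibitors cause a drop in the FAM fluorescence signal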
PREPL inh = inhibitors of human prolyl oligopeptidase-like enzyme PREPL; inhibition, % at 5.96 µM; AID 2751; recombinant PREPL, fluorescence polarization activity-based probe; Q4J6C6; 0.68% of 320,000 active; in the data active = inhibition above about 43%;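 also: 0% = enzyme with DMSO and 100% = wells lacking enzyme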
RAD52 anneal inh = inhibitors of human RAD52 DNA annealing; recombinant RAD52 DNA annealing, FRET fluorescence; inhibition, % at 18.7 µM; 0.46% of 360,000 active; AID 651710;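 active = every replicate showing at least 50% inhibition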
UBC13 polyUb = inhibitors of human UBC13 polyubiquitin chain formation | TR-FRET | inhibition, % at 20 µM | 0.47% of 330,000 active | AID 485273; in the data active = inhibition above about 45%, passing the limit was not always enough
Target sequence (P61088 whole entry, looked up): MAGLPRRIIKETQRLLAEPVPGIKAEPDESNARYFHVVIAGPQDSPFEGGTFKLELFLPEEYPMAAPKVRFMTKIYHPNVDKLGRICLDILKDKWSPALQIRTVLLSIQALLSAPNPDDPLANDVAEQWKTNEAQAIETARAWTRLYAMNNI
Casp3 UBC13 ctr = counter-screen for UBC13 inhibitors: human caspase-3 inhibition; shares compounds with UBC13 polyUb; Recombinant caspase-3, Caspase-Glo 3/7 luminescence, 60 min; AID 488856; inhibition, % at 20 µM; 4% of 1,400 active;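 active = mean inhibition across replicates above about 26%, limit read from the data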;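 also: plate controls were DMSO with caspase-3 for no effect and DMSO wells lacking enzyme for full effect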
Target sequence (P42574 whole entry, looked up): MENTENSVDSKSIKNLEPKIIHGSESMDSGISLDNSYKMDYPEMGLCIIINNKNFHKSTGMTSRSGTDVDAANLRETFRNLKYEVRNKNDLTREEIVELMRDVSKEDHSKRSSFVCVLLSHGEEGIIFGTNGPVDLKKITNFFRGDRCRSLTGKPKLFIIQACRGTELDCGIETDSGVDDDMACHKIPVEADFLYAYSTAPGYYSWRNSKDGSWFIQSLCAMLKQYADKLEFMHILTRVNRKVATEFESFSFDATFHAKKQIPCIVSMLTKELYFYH
UBC13 conf = confirmation of human UBC13 polyubiquitin inhibitors. inhibition, % at 10 µM. UBC13 polyubiquitination, TR-FRET, biochemical. AID 488859. shares compounds with UBC13 polyUb. 68% of 1,400 active; in the data active = inhibition above about 45%
Starred values were filed as active, the others as inactive.

Results for C#CCOCCOCCOCCNc1nc(N2CCN(C(=O)[C@H]([C@@H](C)CC)n3cc([C@@H](N)CC(C)C)nn3)CC2)nc(N2CCN(C(=O)[C@H]([C@@H](C)CC)n3cc([C@@H](N)CC(C)C)nn3)CC2)n1 ?
FID counter: 34; MIN6 prolif: -6; RAD54 branch: 7; PREPL inh: 9; RAD52 anneal inh: -22; UBC13 polyUb: 66*; Casp3 UBC13 ctr: -1; UBC13 conf: 56*

How did CC(=O)N(C)C[C@H]1Oc2ncc(-c3ccc(C#N)cc3)cc2C(=O)N([C@@H](C)CO)C[C@@H]1C do in these assays?
RAD54 branch: 10; RAD52 anneal inh: -2

How did CCNC(=O)Nc1ccc2c(c1)C(=O)N(C)[C@@H]1CC[C@@H](CC(=O)NCCN3CCCC3)O[C@H]1CO2 do in these assays?
RAD54 branch: 1

What do the screens show for `CCCN(CCC)CCCNC(=O)c1cc2c(=O)n(CC)c3ccccc3c2s1`?
FID counter: 10; MIN6 prolif: -6; RAD54 branch: 26; PREPL inh: -47; RAD52 anneal inh: 11; UBC13 polyUb: 47*; Casp3 UBC13 ctr: -4; UBC13 conf: 35

How did COc1ccc(-n2nc(C(=O)NCc3cc(OC)ccc3OC)c3c4ccccc4n(C)c3c2=O)cc1 do in these assays?
FID counter: -2; MIN6 prolif: 2; PREPL inh: 0; RAD52 anneal inh: -5; UBC13 polyUb: 47*; Casp3 UBC13 ctr: 2; UBC13 conf: inconclusive

What do the screens show for `Cc1ccc(S(=O)(=O)c2cc3ccccc3oc2=Nc2ccc3c(c2)OCO3)cc1`?
FID counter: 1; MIN6 prolif: -2; PREPL inh: 10; UBC13 polyUb: -25

What do the screens show for `CC1(C)Cc2c(c(N3CCOCC3)nc3sc4c(=O)[nH]cnc4c23)CS1`?
FID counter: -11; MIN6 prolif: -1; RAD54 branch: 7; PREPL inh: -6; UBC13 polyUb: 50*; Casp3 UBC13 ctr: -2; UBC13 conf: 54*

What do the screens show for `CCCCC(=O)Nc1ccc2c3c(cccc13)C(=O)N2CC`?
FID counter: -10; MIN6 prolif: -3; PREPL inh: 15; UBC13 polyUb: 60*; Casp3 UBC13 ctr: 2; UBC13 conf: 66*

Results for COc1ccccc1NC(=O)N1C[C@@H]2[C@H](c3ccccc31)[C@@H](CO)N2CC1CCCC1 ?
RAD54 branch: 4; RAD52 anneal inh: 8

How did O=C(Cc1ccccn1)N1CC(=O)N2[C@H](CO)[C@H](c3ccc(C#CC4CCCC4)cc3)[C@@H]2C1 do in these assays?
RAD52 anneal inh: -14

How did CC(C)CC(C(=O)NC1CCCC1)N(Cc1ccc2c(c1)OCO2)C(=O)c1snc(C(N)=O)c1N (stereo not given) do in these assays?
FID counter: 1; MIN6 prolif: 8; PREPL inh: -4; RAD52 anneal inh: 1; UBC13 polyUb: 46*; Casp3 UBC13 ctr: -1; UBC13 conf: 38

How did Cc1cccc(-c2ccc3c(c2)[C@@H]2C[C@H]4[C@@H](CN2CC3)[C@H](C)ON4C)c1 do in these assays?
RAD52 anneal inh: 18

How did COc1cc(NCc2ccccc2O)c2ncccc2c1 do in these assays?
FID counter: -7; MIN6 prolif: 1; RAD54 branch: -7; RAD52 anneal inh: -11; UBC13 polyUb: -5

Results for COCCCn1c(N)c(-c2nc3ccccc3n2C)c2nc3ccccc3nc21 ?
FID counter: -6; MIN6 prolif: -2; RAD54 branch: -16; PREPL inh: 32; UBC13 polyUb: 62*; Casp3 UBC13 ctr: -1; UBC13 conf: 59*

What do the screens show for `O=C(CCCCn1c(=O)c2ccccc2n(Cc2ccccc2F)c1=O)NC1CCN(Cc2ccccc2)CC1`?
FID counter: -11; MIN6 prolif: -6; RAD54 branch: 3; PREPL inh: 3; RAD52 anneal inh: -49; UBC13 polyUb: 100*; Casp3 UBC13 ctr: 0; UBC13 conf: 107*

What do the screens show for `CN1c2ccc(-c3cccc(C#N)c3)cc2[C@H]2[C@H](CCN2C(=O)NC2CCCC2)[C@@H]1CO`?
RAD52 anneal inh: 18

How did Cc1ccc2nc(N(CCCN(C)C)C(=O)c3sc4ccccc4c3Cl)sc2c1 do in these assays?
FID counter: 1; MIN6 prolif: 0; RAD54 branch: 37; PREPL inh: -35; UBC13 polyUb: 49*; Casp3 UBC13 ctr: -4; UBC13 conf: 64*

What do the screens show for `COc1ccc(C(CNC(=O)COc2c(C)cc(C)cc2C)N2CCOCC2)cc1` (stereo not given)?
MIN6 prolif: -4; RAD54 branch: 3; PREPL inh: 10; RAD52 anneal inh: 4; UBC13 polyUb: 51*; Casp3 UBC13 ctr: -1; UBC13 conf: 29

How did CCOC(=O)N1CCN(Cc2ccc3c(c2)OCO3)CC1 do in these assays?
FID counter: -3; MIN6 prolif: -2; RAD54 branch: 0; PREPL inh: -4; RAD52 anneal inh: 0; UBC13 polyUb: 0

What do the screens show for `Cc1ccc(-c2ccc([C@@H]3[C@H]4CN(S(=O)(=O)c5cccc(C)c5)CCCCN4[C@H]3CO)cc2)cc1`?
RAD54 branch: 4; RAD52 anneal inh: 12

What do the screens show for `Cc1ccc(S(=O)(=O)N[C@H]2CC[C@@H](CC(=O)NCc3ccc(Cl)c(Cl)c3)O[C@@H]2CO)cc1`?
RAD54 branch: 7; RAD52 anneal inh: -2

What do the screens show for `Cc1ccc(OCC(=O)NNC(=S)NC(=O)C2CC2)c(C)c1`?
FID counter: -27; MIN6 prolif: -6; RAD54 branch: 2; RAD52 anneal inh: -12; UBC13 polyUb: 85*; Casp3 UBC13 ctr: 2; UBC13 conf: 106*

How did Cc1noc(C)c1NC(=O)N(C)C[C@@H]1Oc2ccc(NC(=O)Nc3ccccc3)cc2C(=O)N([C@H](C)CO)C[C@@H]1C do in these assays?
RAD54 branch: 5; RAD52 anneal inh: 0

What do the screens show for `COc1cc(-c2cc(C(=O)Nc3ccc(S(N)(=O)=O)cc3)c3ccccc3n2)cc(OC)c1OC`?
FID counter: -27; MIN6 prolif: -3; RAD54 branch: 3; PREPL inh: 7; RAD52 anneal inh: -10; UBC13 polyUb: 60*; Casp3 UBC13 ctr: -1; UBC13 conf: 48*

What do the screens show for `C[C@@H]1CN([C@@H](C)CO)C(=O)c2cc(NS(=O)(=O)c3ccc(Cl)cc3)ccc2O[C@@H](C)CCCCO[C@H]1CN(C)C`?
RAD54 branch: 14; RAD52 anneal inh: -18

How did c1ccc(Nc2nc(NCc3ccco3)c3ccccc3n2)cc1 do in these assays?
FID counter: 19; MIN6 prolif: -4; RAD54 branch: -12; PREPL inh: -4; RAD52 anneal inh: -37; UBC13 polyUb: 48*; Casp3 UBC13 ctr: -1; UBC13 conf: 76*
